# In the library only some 32% were active in any assay of this set; here they are far more common.
# CYP2C9 activ: human CYP2C9 activators, primary screen, biochemical, luminescence; recombinant CYP2C9, luciferin-H conversion; active compounds read high; factor 1 = untreated enzyme, 0 = blocked; activation factor at 5 µM; 1.4% of 96,000 active; AID 1024, 2008;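 active = activation factor of 2 or more for CYP2C9 at a 5 µM dose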;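 note: 0 = sulfaphenazole-blocked wells and 1 = vehicle-only wells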
# Target sequence (P11712 whole entry, looked up): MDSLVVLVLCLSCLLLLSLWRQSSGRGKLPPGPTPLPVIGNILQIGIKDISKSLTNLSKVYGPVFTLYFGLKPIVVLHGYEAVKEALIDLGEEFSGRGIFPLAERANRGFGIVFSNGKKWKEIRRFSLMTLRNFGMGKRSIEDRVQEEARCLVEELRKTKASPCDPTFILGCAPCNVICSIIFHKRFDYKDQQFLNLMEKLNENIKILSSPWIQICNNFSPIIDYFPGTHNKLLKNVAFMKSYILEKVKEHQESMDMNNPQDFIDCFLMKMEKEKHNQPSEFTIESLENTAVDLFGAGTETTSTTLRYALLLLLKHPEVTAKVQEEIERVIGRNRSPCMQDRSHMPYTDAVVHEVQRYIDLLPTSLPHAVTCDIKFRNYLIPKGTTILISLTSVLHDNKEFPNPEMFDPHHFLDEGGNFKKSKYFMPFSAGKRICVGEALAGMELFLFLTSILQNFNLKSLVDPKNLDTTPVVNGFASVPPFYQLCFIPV
# CYP2C19 inh: blockers of cytochrome P450 2C19 activity – biochemical, luminescence, ADME assay, primary screen | CYP2C19 Supersomes, luciferin-H EGE luminescence, 30 min | inhibition, % at 5 µM | 21% of 96,000 active;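 active = CYP2C19 inhibition above a set limit at 5 µM in the primary screen, cut at about 50% in these data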;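 note: plate controls were negative control wells for no effect and 2.5 mM tranylcypromine positive control for full effect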
# PostGolgi yeast: phenotypic screen on post-Golgi transport, primary screen. 0.9% of 98,000 active. post-Golgi transport phenotypic cell assay. inhibition, % at 10 µM;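 note: yeast cells grown in 1536-well plates; yeast grown about 18 h at 30C before absorbance read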
# CYP2C19 activ: human CYP2C19 activators, primary screen, biochemical, luminescence; activation factor at 5 µM; 96,000 tested, under 10 active; recombinant CYP2C19, luciferin-H EGE luminescence; active compounds read high; 0 = fully inhibited enzyme, 1 = untreated enzyme;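 active = activation factor of at least 2 at 5 µM in the primary screen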;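 note: 0 = wells with 2.5 mM tranylcypromine and 1 = vehicle-only wells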
# CYP2C9 inh: blockers of cytochrome P450 2C9 activity – biochemical, luminescence, ADME assay, primary screen; CYP2C9 Supersomes, luciferin-H conversion; inhibition, % at 5 µM; 20% of 96,000 active; P11712;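 active = blocking of liver enzyme CYP2C9 beyond about 50% at 5 µM, limit read from the data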
# PostGolgi ctrl: growth inhibition of yeast control strain, primary screen, counter-screen for post-Golgi transport modulator project; efflux-deficient yeast background strain, growth absorbance A615, 16 h; inhibition, % at 10 µM; 5% of 98,000 active; AID 738, 2007
# * hit, by the source's call; / = not tested or not shown. Cut-off read from the data, not from the text of the source, unless noted: active = inhibition above about 30%; inactive = the rest.
SMILES,CYP2C9 activ,CYP2C19 inh,PostGolgi yeast,CYP2C19 activ,CYP2C9 inh,PostGolgi ctrl
CCn1c(CNc2cccc(Cl)c2)nnc1SCC(=O)OC1CCCCC1,0.3,73.5*,12.3,0.3,74.1*,22.6
CN(CC(=O)NCc1ccco1)S(=O)(=O)c1cccc2cccnc12,1.5,13.4,6.0,0.9,-50.4,5.2
COc1ccc([N+](=O)[O-])cc1COc1ccc2c(-c3ccccc3)cc(=O)oc2c1,0.7,5.8,19.8,0.9,25.8,6.5
COc1cccc(C(C#N)N2N=C(C)CC2(C)C)c1O (stereo unspecified),0.9,/,-5.1,/,6.5,5.1
COc1ccc(CCNC(=O)c2ccc(=O)[nH]n2)cc1OC,1.1,-19.6,-5.9,1.2,-9.6,7.0
Nc1cc(N)nc(SCC(=O)N2CCN(C(=O)c3ccco3)CC2)n1,1,-0.8,1.8,1,1.8,7.0
O=C(Nc1cccc2cccnc12)c1ccc2c(c1)OCCO2,2*,37.8,4.4,0.6,-102.4,19.7
S=C(NCCSCc1ccc(Cl)cc1Cl)Nc1ccccc1,2.3*,52.4*,-10.3,0.5,-131.3,11.3
CCOC(=O)c1c(NC(=O)C2c3ccccc3Oc3ccccc32)sc(C(C)=O)c1C,0.1,47.6,4.2,0.5,94.4*,15.3
Cc1ccc(C)c(NC(=O)CSc2nnc(-c3ccccc3)n2N)c1,0.7,62.6*,17.5,0.4,34.9,-4.8
CCCCC(=O)NC(c1ccc(OC)c(OC)c1)c1c(O)ccc2ccccc12 (stereo unspecified),0.1,63.1*,-1.5,0.4,88.4*,3.1
CCOC(=O)C(=CNc1cc(C)nn1-c1ccc(Cl)cc1)C(=O)OCC,0.2,71.2*,2.4,0.3,77.2*,40.1*
CCOC(=O)C1=C(C)N=C2SCCC(=O)N2C1c1ccc(C(=O)OC)cc1 (stereo unspecified),0.8,67.5*,16.7,0.3,21.6,0.6
CCOc1c(OC)ccc2c3c(c(=O)oc12)CCCC3,2.6*,75.9*,1.7,0.2,-163.2,18.3
O=C(CSc1ncnc2c1oc1ccccc12)Nc1cccc(Cl)c1,0.4,32.0,4.4,0.7,59.9*,-5.9
Cc1ccc(-c2nc(SCC(=O)NCCN3C(=O)CSC3=O)[nH]c2-c2ccc(C)cc2)cc1,0.4,-1.3,-0.9,1,64.5*,9.6
CCCOC(=S)NC(=O)c1sc2ccccc2c1Cl,0.3,9.9,-6.1,0.9,68.3*,7.3
CCN(CC)S(=O)(=O)c1ccc2c(c1)c(=O)c(C(=O)NCCOC)cn2C,0.7,0.7,-1.4,1,31.4,6.5
Cc1cc(-c2nc3ncccc3o2)ccc1NC(=O)CC(C)C,0.7,7.1,1.0,0.9,25.1,12.7
CC(=O)c1cccc(S(=O)(=O)N(CCCO)Cc2cc3ccc(C)cc3[nH]c2=O)c1,0.3,-0.4,23.0,1,70.9*,-0.8
O=C(COC(=O)c1cccs1)c1ccccc1,0.2,88.8*,-5.5,0.1,77.8*,6.2
O=C(COC(=O)c1cc(S(=O)(=O)N2CCCCC2)ccc1N1CCOCC1)NC1CCCCC1,0.6,32.1,-5.2,0.7,44.5,-3.2
CC(CCc1ccccc1)NC(=O)C1CCCN(c2nnc(-n3cccc3)s2)C1 (stereo unspecified),/,/,5.8,/,/,5.6
COc1cc(-c2c(C#N)c(N)nc3c2CCCC3)cc(OC)c1OC,/,/,4.2,/,/,2.8
O=C(O)c1sccc1Oc1ccc(F)cc1[N+](=O)[O-],0.9,-24.1,-4.1,1.2,11.3,7.2
SMILES,CYP2C9 activ,CYP2C19 inh,PostGolgi yeast,CYP2C19 activ,CYP2C9 inh,PostGolgi ctrl
CC1=CC(C)(C)N(C(=O)CN2C(=O)c3ccccc3C2=O)c2ccccc21,0.1,30.0,-5.0,0.7,86.7*,20.4
O=C(NNC(=S)NC(=O)C12CC3CC(CC(C3)C1)C2)c1ccncc1,0.1,66.8*,41.7*,0.3,93.9*,48.3*
O=S(=O)(c1ccccc1)N(Cc1nc(-c2ccccc2)no1)C1CCCCC1,0.1,50.5*,-4.2,0.5,92.6*,15.7
COc1ccc(C2Nc3ccccc3C(=O)N2Cc2ccco2)cc1CN1C(=O)c2ccccc2C1=O (stereo unspecified),0.2,74.0*,-14.6,0.3,84.8*,8.2
CC(C)SCCCOc1ccc(C(C)(C)C)cc1,1,-4.0,12.0,1,2.9,9.0
CCN1CCN(CCn2c(=S)[nH]c3cc4c(cc3c2=O)OCO4)CC1,0.9,8.7,-7.0,0.9,7.8,2.4
CCn1c(SCC(=O)Nc2nc3ccc(OC)cc3s2)nc2c1c(=O)n(C)c(=O)n2C,0.4,28.2,2.9,0.7,62.4*,17.3
COCCn1cc(C(=O)NCCCN2CCC(C)CC2)c2c3ccccc3n(C)c2c1=O,0.6,24.9,-1.4,0.8,42.7,14.6
Cc1ccc(CNC(=O)c2cnc(-c3ccccn3)nc2C(F)(F)F)cc1,0.6,17.6,-4.1,0.8,43.5,-8.0
Cn1c(=O)c2[nH]c(CN(Cc3ccccc3)Cc3ccccc3)nc2n(C)c1=O,0.2,6.2,-0.5,0.9,81.3*,-2.4
CC/C(=N\NC(=O)c1ccc2c(c1)OCO2)C12CC3CC(CC(C3)C1)C2,0.6,-4.3,-1.2,1,38.1,23.4
Cc1ccc(Sc2c(C)[nH]n(C(C)(C)C)c2=O)cc1,0.1,87.6*,1.6,0.1,86.7*,12.6
CCOC(=O)c1[nH]c2ccc(OC)cc2c1NC(=O)C(C)N1CCSCC1 (stereo unspecified),0.2,81.2*,5.8,0.2,84.1*,13.7
OC(CSc1c(Cl)cccc1Cl)CN1CCN(c2ccc(F)cc2)CC1 (stereo unspecified),1.2,36.1,19.8,0.6,-15.9,37.3*
O=C1C2C3C=CC([C@@H]2C(=O)N1C1CCCCC1)[C@H]1C(=O)N(C2CCCCC2)C(=O)C31 (stereo partly specified),1,6.2,6.0,0.9,-0.3,12.6
OC1CC(c2ccco2)NC2(CCCCC2)C1 (stereo unspecified),1.3,-17.5,10.7,1.2,-25.8,-4.9
CCCC(c1nnnn1CCc1ccccc1)N1CCN(C(=O)c2ccco2)CC1 (stereo unspecified),0.8,14.1,-3.2,0.9,23.8,29.4
CCC(=O)Oc1ccc(C(=O)Nc2ccc3c(c2)C(=O)N(C2CCCCC2)C3=O)cc1,0.4,23.6,-3.6,0.8,57.8*,6.8

# Screens: PubChem BioAssay, several laboratories
